Experimental data published in the supplement of paper PMC9334596.
“And” between values parts separate entries of the source, which are not always exact repeats. Equal values may be shown once. In all, about 5,300 compounds were measured (“PER2::LUC luminescence relative to vehicle control”: median about 0.96, highest 2% from about 1.3 on). The entries come from a sample that favours the highest values as a whole.

System: mPer2Luc MEF
Experiment: PER2::LUC luminescence relative to vehicle control (fold of vehicle); higher = higher PER2::LUC reporter signal
Conditions: 10 µM
Procedure, shortened: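 Compounds from commercial libraries were added at 10 μM to 384-well plates seeded 48 h earlier with ~3000 mPer2Luc mouse embryonic fibroblasts per well. The cells were kept in DMEM with 10% FBS at 37 °C and 5% CO2. Luminescence was read with ONE-Glo 24 h and 30 h after treatment, then an alamarBlue viability assay was run. Values are PER2::LUC luminescence relative to vehicle control, as fold change.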

Compound | PER2::LUC luminescence (time after treatment 24 h) | PER2::LUC luminescence (time after treatment 30 h)
N[C@H](CCC(=O)O)C(=O)O | 1.1 | 1.01
COc1ccccc1C(=O)Nc1cc2c(cc1N1CCCCC1)n(C)c(=O)n2C | 0.765 | 0.829
COc1ccc2cc1Oc1ccc(cc1)C[C@@H]1c3cc(c(OC)cc3CCN1C)Oc1c(OC)c(OC)cc3c1[C@H](C2)N(C)CC3 | 0.674 | 0.713
O=C(O)c1ccc2cc(-c3ccc(O)c(C45CC6CC(CC(C6)C4)C5)c3)ccc2c1 | 1.59 | 1.63
CCOc1cc2c(c(F)c1OCC)C(=N)N(CC(=O)c1cc(N3CCOCC3)c(OC)c(C(C)(C)C)c1)C2 | 0.14 | 0.117
O=C(O)c1cc(-c2ccccc2)nc2ccccc12 | 0.91 | 1.12
OC[C@H]1O[C@@H](n2cnc3c(N[C@H]4CCC[C@@H]4O)ncnc32)[C@@H](O)C1O (stereo not given in full) | 1.25 | 0.88
CC(C(=O)Nc1cc(C#N)ccc1CCCC(=O)O)c1ccc(F)c2ccccc12 (stereo not given) | 1.06 | 1.03
CC(C)CC[C@@H](O)[C@](C)(O)[C@H]1CC[C@@]2(O)C3=CC(=O)[C@]4(O)C[C@@H](O)[C@@H](O)C[C@]4(C)[C@H]3[C@H](O)C[C@]12C | 1.22 | 1.26
CCOCCOc1ccccc1C(N)=O | 0.861 | 1.09
CC(C)=CCC[C@](C)(O)[C@H]1CC[C@]2(C)[C@@H]1CC[C@@H]1[C@@]3(C)CCC(=O)C(C)(C)[C@@H]3CC[C@]12C | 1.05 | 0.987
Nc1nc2ccc(OC(F)(F)F)cc2s1 | 1.26 and 0.999 | 1.5 and 1.06
O=C(c1ccc(OCCCc2c[nH]cn2)cc1)C1CC1 | 1.09 and 1.51 | 1.33 and 1.29
COC(=O)CC1CC(c2ccc(O)cc2)=NO1 (stereo not given) | 1.51 | 1.75
CN(C)[C@@H]1c2onc(OCc3ccccc3)c2C(=O)[C@@]2(O[Si](C)(C)C(C)(C)C)C(=O)C=CC[C@@H]12 | 0.723 | 0.75
O=c1cc(-c2cc(O)c(O)c(O)c2)oc2cc(O)cc(O)c12 | 0.957 | 0.941
COc1cc(C(=O)O)cc(OC)c1O | 1.06 | 1.08
C=CCCCCCCCCCCCC(O)CC(O)CO (stereo not given) | 0.967 | 0.789
CC(C)COC(=O)c1ccc(N)cc1 | 1.34 | 1.43
c1ccc(Cc2nc3ccccc3[nH]2)cc1 | 1.17 | 0.971
Nc1ccc(NC(=O)c2ccc(C(F)(F)F)cc2)nc1 | 1.01 | 0.976
CNc1ncnc2c1ncn2[C@H]1C[C@H](O)[C@@H](CO)O1 | 1.04 | 0.963
O=c1cc(-c2ccccc2)oc2cc(O)cc(O)c12 | 1.55 and 1.53 | 2.06 and 1.73
CCN1CCN(Cc2ccc(NC(=O)Nc3ccc(Oc4cc(NC)ncn4)cc3)cc2C(F)(F)F)CC1 | 0.107 | 0.14
O=c1c(-c2ccc(O)cc2)coc2cc(O)cc(O)c12 | 1.07 | 1.06

Compound | PER2::LUC luminescence (time after treatment 24 h) | PER2::LUC luminescence (time after treatment 30 h)
C[C@@H]1O[C@@H](OC[C@H]2O[C@@H](OCCc3ccc(O)c(O)c3)[C@H](O)[C@@H](O[C@@H]3O[C@@H](C)[C@H](O)[C@@H](O)[C@H]3O)[C@@H]2OC(=O)/C=C/c2ccc(O)c(O)c2)[C@H](O)[C@H](O)[C@H]1O | 1.09 | 0.982
C#CCCC(=O)O | 1.07 | 0.985
CC(=O)OCC(=O)[C@@]12OC3(CCCC3)O[C@@H]1C[C@H]1[C@@H]3CCC4=CC(=O)C=C[C@]4(C)[C@@]3(F)[C@@H](O)C[C@@]12C | 0.828 | 1.13
Cc1ccccc1-n1c([C@H](C)Nc2nc(N)nc3nc[nH]c23)nc2cccc(C)c2c1=O | 0.801 | 0.66
COc1ccc(-c2coc3c(OC)c(OC)cc(O)c3c2=O)cc1 | 1.01 | 1.13
COc1ccc2cc([C@@H](C)C(=O)O)ccc2c1 | 1 | 1.05
CCCCNc1ccc(C(=O)OCCN(C)C)cc1 | 1.04 | 0.965
Cc1c(OCC(F)(F)F)ccnc1C[S@@+]([O-])c1nc2ccccc2[nH]1 | 1.68 and 1.14 | 1.73 and 1.12
COc1cccc(-c2cc(=O)c3ccccc3o2)c1N | 0.951 | 0.985
C[C@@H]1O[C@@H](O[C@H]2[C@H](Oc3cc(O)c4c(=O)cc(-c5ccc(O)cc5)oc4c3)O[C@H](CO)[C@@H](O)[C@@H]2O)[C@H](O)[C@H](O)[C@H]1O | 0.841 | 0.85
O=C1C[C@@H](c2ccccc2)Oc2cc(O)cc(O)c21 | 1.07 | 1.08
CCN1CCC[C@H]1CNC(=O)c1c(O)c(Cl)cc(Cl)c1OC | 1.14 and 1.02 | 0.977 and 0.877
Cn1nnnc1SCC1=C(C(=O)O)N2C(=O)[C@@H](NC(=O)C(OC=O)c3ccccc3)[C@H]2SC1 (stereo not given in full) | 0.605 | 0.705
C[C@@H]1O[C@@H](OC[C@H]2O[C@@H](Oc3cc(O)c4c(c3)O[C@H](c3ccc(O)cc3)CC4=O)[C@H](O)[C@@H](O)[C@@H]2O)[C@H](O)[C@H](O)[C@H]1O | 0.957 | 0.972
Clc1ccc(COC(Cn2ccnc2)c2ccc(Cl)cc2Cl)cc1 (stereo not given) | 1.26 and 1.03 | 1.35 and 1.25
COc1ccc(C(=O)c2ccc(C)cc2)c(O)c1 | 1.02 and 1.29 | 1.55 and 1.57
O=c1[nH]c(C2CCCN2)nc2c1oc1ccc(Cl)cc12 (stereo not given) | 1.22 | 1.29
CCN1C[C@H](C)n2c(c(O)c3c(=O)n(Cc4ccc(F)c(Cl)c4)nc(C(=O)NC)c32)C1=O | 1.29 | 1.16
COc1cc(OC)c2c(=O)cc(-c3ccccc3)oc2c1 | 1.01 | 1.12
C[C@@H](O)[C@H](NC(=O)c1ccc(C#Cc2ccc(CN3CCOCC3)cc2)cc1)C(=O)NO | 1.32 | 1.62
N[C@@H](C(=O)N[C@@H]1C(=O)N2C(C(=O)O)=C(CSc3cn[nH]n3)CS[C@H]12)c1ccc(O)cc1 | 1 | 0.912
CCCC1(C)C(C#N)(C#N)C1(C#N)C#N | 1.15 | 1.04
Cc1cc(OCc2nc(-c3ccccc3Cl)cs2)ccc1CCC(=O)O | 1.11 | 1.28
O=C(O)/C=C/C=C/c1ccc2c(c1)OCO2 | 1.07 | 1.03
N#Cc1nccc(Oc2cccc(-c3ccc(CN)cc3)c2)n1 | 0.994 | 1.14
